Some test systems named below: T-47D breast; MDA-MB-435 melanoma; SW-620 colon; MCF7 breast; HCT-116 colon; HCC-2998 colon; KM12 colon; BT-549 breast.
What all share (assay): NCI-60 one-dose screen, 48 h (100 = growth as untreated, 0 = no growth, -100 = all killed)
Common to all, as to conditions: 10 µM

About 83,000 compounds went through this panel and 20% of them were active in at least one assay; those are over-represented in the sample as a whole.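 Percent growth is the endpoint: 0 to 100 indicates growth inhibition (40 means 60% inhibition), 0 means no net growth, and negative values indicate cell death.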 Values without a mark were called inactive. The source made the active and inactive calls. The calls were made as follows: active = growth percent below 10; inactive = the rest.

In the case of `Cc1ccc(NCCNCC(C)(C)O)c2c(=O)c3ccc(Cl)cc3sc12`, the growth with T-47D breast was 27.4%; in the test with MDA-MB-435 melanoma it was -84.5% (active); in the test with SW-620 colon, -80.1% (active); with MCF7 breast, -73.2% (active); with HCT-116 colon it was -61.6% (active); with HCC-2998 colon it was -52.8% (active). The growth with KM12 colon is 8.21% (active).

On to `CCCCCCCCCCOC(c1ccccc1)c1ccccc1`, for which the growth was 77.1% in the test with T-47D breast; 99% with MDA-MB-435 melanoma; 98.1% in the test on SW-620 colon; 91.1% in the test with MCF7 breast; 58.6% in the test with HCT-116 colon; 99% in the test with HCC-2998 colon. In addition, the growth in the test with KM12 colon is 89.1%.

As for `Nc1ncc(-c2cnn(C3CCNCC3)c2)cc1-c1nc2ccccc2o1`, the growth is -4.42% (active) with T-47D breast; -55.5% (active) with MDA-MB-435 melanoma; -60.4% (active) in the test with SW-620 colon; 11.6% in the test on MCF7 breast; 14.2% with HCC-2998 colon; -81.3% (active) in the test with KM12 colon.

On to `c1ccc(CCCCc2ccc3ccccc3n2)cc1`, for which the growth with BT-549 breast was 102%; in the test with MDA-MB-435 melanoma it was 108%; with SW-620 colon, 102%; with MCF7 breast, 108%; with HCT-116 colon it was 96%; in the test with HCC-2998 colon, 92.9%.

Turning to `O=C(CCCCC(=O)Oc1c(Cl)cc(Cl)cc1[N+](=O)[O-])Oc1c(Cl)cc(Cl)cc1[N+](=O)[O-]`, the growth with T-47D breast was 102%; in the test with MDA-MB-435 melanoma, 103%; in the test on SW-620 colon, 112%; with MCF7 breast it was 86.3%; with HCT-116 colon it was 101%; with HCC-2998 colon it was 103%. In the test with KM12 colon, the growth was 99.7%.

On to `O=C1CC(=O)N(C(=O)c2nn(-c3ccc(Cl)cc3)cc2O)N1`, for which the growth was 23.4% in the test with T-47D breast; 48.1% in the test with MDA-MB-435 melanoma; 59.9% in the test on SW-620 colon; 39.9% in the test with MCF7 breast; 22.1% with HCT-116 colon; 47.4% in the test with HCC-2998 colon. In addition, in the test on KM12 colon, the growth was 46.5%.

Consider `Nc1nccc(OCCO)n1`, for which the growth with T-47D breast was 94.1%; in the test with MDA-MB-435 melanoma, 104%; in the test on SW-620 colon it was 107%; with MCF7 breast, 91.2%; with HCT-116 colon it was 97.8%; in the test on HCC-2998 colon, 97.4%. Besides, the growth in the test with KM12 colon was 97.8%.

`COc1ccc2nc3cc(Cl)ccc3c(NCCCNCCO)c2c1`: the growth was 5.74% (active) in the test on BT-549 breast; -69.1% (active) in the test with MDA-MB-435 melanoma; -2.84% (active) with SW-620 colon; -18.6% (active) with MCF7 breast; -50.4% (active) in the test on HCT-116 colon; -43.6% (active) with HCC-2998 colon. In addition, the growth in the test with KM12 colon is 3.19% (active).

On to `Cc1cc(SCc2ccccc2)nc(N)n1`, for which the growth with BT-549 breast was 89.3%; in the test on MDA-MB-435 melanoma, 99.2%; with SW-620 colon it was 105%; in the test on MCF7 breast, 93.8%; in the test on HCT-116 colon, 102%; in the test with HCC-2998 colon, 108%. In addition, the growth with KM12 colon is 115%.

Take `Cc1ccc(C2NC(=S)N3C(c4ccc(C)cc4)NC(=S)N23)cc1` (stereo not drawn): the growth in the test on T-47D breast is 47.3%; with MDA-MB-435 melanoma it was -35% (active); with SW-620 colon it was 29.2%; in the test with MCF7 breast, 10.5%; in the test on HCT-116 colon, 1.28% (active); in the test with HCC-2998 colon it was 47%. The growth with KM12 colon is 8.36% (active).

In the case of `O=C1c2ccccc2C(=O)c2c1ccc(C(Br)Br)c2[N+](=O)[O-]`, the growth in the test on T-47D breast was -36.2% (active); in the test on MDA-MB-435 melanoma, 81.5%; in the test with SW-620 colon, -23.6% (active); with MCF7 breast it was -40% (active); with HCC-2998 colon, 82%; with KM12 colon, 49.9%.

As for `Cc1ccc(C(SCC(N)C(=O)O)(c2ccc(C)cc2)c2ccc(C)cc2)cc1` (stereo not drawn), the growth in the test with T-47D breast was 27.2%; in the test with MDA-MB-435 melanoma it was -59.8% (active); in the test with SW-620 colon it was 20.5%; in the test with MCF7 breast, 9.12% (active); with HCT-116 colon, -25.5% (active); in the test on HCC-2998 colon, 1.38% (active). For the same compound, in the test on KM12 colon, the growth is 0.314% (active).

As for `COc1ccc(/C=c2\sc3n(c2=O)C(c2cc(OC)c(OC)c(OC)c2)C=C(c2ccc(OC)c(OC)c2)N=3)cc1OC` (stereo not drawn), the growth is 88.5% in the test on BT-549 breast; 86.1% with MDA-MB-435 melanoma; 109% in the test on SW-620 colon; 86.2% in the test with MCF7 breast; 89.4% in the test with HCT-116 colon; 95.8% in the test on KM12 colon.

On to `Cc1ccc(NC(=O)N2CCCCC2)cc1[N+](=O)[O-]`, for which the growth was 121% in the test on T-47D breast; 73.3% with SW-620 colon; 92.9% in the test on MCF7 breast; 94.7% in the test with HCT-116 colon; 103% in the test on HCC-2998 colon; 111% with KM12 colon.

With `IC(I)I`, the growth in the test with BT-549 breast was 103%; in the test with SW-620 colon, 102%; with MCF7 breast it was 100%; in the test on HCT-116 colon it was 106%; with HCC-2998 colon, 98%.

In the case of `COC1OC(COS(=O)OC)C(O)C(O)C1OS(=O)OC` (stereo not drawn), the growth in the test with T-47D breast was 110%; in the test on MDA-MB-435 melanoma it was 105%; in the test on SW-620 colon, 103%; with MCF7 breast, 88.4%; in the test with HCT-116 colon, 105%; in the test on HCC-2998 colon, 97.7%. Moreover, the growth in the test with KM12 colon was 98.5%.

As for `CCN(CC)CCCC(Nc1c2ccc(Cl)cc2nc2ccc(OC)cc12)c1ccc(F)cc1` (stereo not drawn), the growth in the test with BT-549 breast was 81.5%; in the test on MDA-MB-435 melanoma it was -86.9% (active); in the test with SW-620 colon, -53.9% (active); with MCF7 breast, -62.9% (active); in the test with HCT-116 colon it was -41% (active); with HCC-2998 colon, -85% (active). Also, the growth in the test with KM12 colon was 14.7%.

Turning to `CCCC1(CN2c3ccccc3Sc3ccc(Cl)cc32)CCN(CC)C1` (stereo not drawn), the growth in the test with MDA-MB-435 melanoma is -94.7% (active); in the test on SW-620 colon it was -94.7% (active); in the test on MCF7 breast, -93.7% (active); in the test on HCT-116 colon, -100% (active); in the test on HCC-2998 colon, -49.5% (active); with KM12 colon, -44.5% (active).

The values above are taken from PubChem BioAssay (NCI).
